Laboratory results as given in PubChem BioAssay (NCATS).
Results filed as inconclusive are left out. Active and inactive are the calls of the source. Unless noted, calls follow the shape of the dose curve; as a rule, active = well fitted curve in the direction sought with a large enough effect; inconclusive = small, poorly fitted or top-dose-only effect, or another doubt; inactive = no such curve, though single readings can be large; an effect the other way counts as inactive or inconclusive.

Legend:
7G8 = assay: qHTS profiling for inhibitors of Plasmodium falciparum proliferation (AID 504749); also: nearly all actives have a fitted effect of over 60% in size; conditions: P. falciparum in erythrocytes, SYBR Green DNA, 72 h; series mostly up to 28.7 µM
Summary of the method: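 Readout was DNA-dye fluorescence from lysed cultures, ex 485/em 535 nm. Parasitized red cells had grown 72 h with compound; data scaled between 0.29 uM artemisinin and DMSO wells and corrected using vehicle-only plates.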

[1] = Confirmation and Secondary Assay for Modulators of Hemoglobin Beta Chain Splicing at IVS2 654 locus (AID 910);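 also: HeLa cells stably carrying EGFP split by mutant beta-globin IVS2-654 intron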
Summary of the method: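 HeLa cells stably expressing EGFP interrupted by β-globin IVS2-654 intron, seeded overnight in Opti-MEM/2% FCS, then treated 2 days at 37 °C. Restored splicing read as total peak GFP intensity per well by laser scanning cytometry (488 nm excitation, 500–520 nm emission); 500 nM antisense PNA as control.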

[2] = Confirmation and Secondary Assay for Modulators of Hemoglobin Beta Chain Splicing at IVS2 705 locus (AID 930);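 also: HeLa cells stably expressing the EGFP-705 splicing reporter; GFP fluorescence per well restored by corrected splicing of the IVS2-705 intron in EGFP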
Summary of the method: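 HeLa cells stably carrying EGFP interrupted by mutant beta-globin intron 2 (IVS2-705) treated 2 days at 37C with compound; 500 nM antisense PNA as control. Correct splicing read as total peak GFP intensity per well by laser-scanning cytometry.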

[3] = biological target: Guanine nucleotide-binding protein G(i) subunit alpha-1 (Homo sapiens) (UniProt P63096); assay: qHTS Assay for Inhibitors of RGS12 GoLoco Motif Activity (Green Fluorophore) (AID 879);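 also: negative values mean loss of peptide binding seen as reduced polarization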
Summary of the method: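 Fluorescence polarization assay: 50 nM Gαi1 with 10 nM FITC-labeled RGS12 GoLoco peptide in 10 mM Tris pH 7.5, 150 mM NaCl, 0.1 mM GDP, 0.05% NP40, 10 min at room temperature with compound.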

[4] = qHTS Assay for Identification of Small Molecule Agonists for Thrombopoietin (TPO) Signaling Pathway (AID 917)
Summary of the method: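 We measured Glycoprotein IIb promoter–luciferase output in IL-3-starved Ba/F3 murine cells expressing the human TPO receptor after 24 hrs at 37 C with compounds and 26 pM TPO.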

[5] = biological target: Muscarinic acetylcholine receptor M1 (Rattus norvegicus) (UniProt P08482); assay: qHTS Assay for Antagonists of Acetylcholine Muscarinic M1 Receptor: Kinetic Measurement of Intracellular Calcium Response (AID 943);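 also: Fluo-4 calcium signal as peak divided by basal fluorescence over 4 min; nearly all actives have a fitted effect of over 75% in size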
Summary of the method: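 CHO cells stably expressing rat M1 were loaded with no-wash Fluo-4 dye for 1 h at 37C, pre-incubated 10 min with compound, then challenged with EC80 carbachol (100 nM final); kinetic calcium read 4 min, peak/basal ratio.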

[6] = biological target: Muscarinic acetylcholine receptor M1 (Rattus norvegicus) (UniProt P08482); assay: qHTS Assay for Antagonists of Acetylcholine Muscarinic M1 Receptor: Measurement of IP-One Response (AID 944); also: nearly all actives have a fitted effect of over 75% in size
Summary of the method: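 CHO cells expressing rat M1 receptor, recovered overnight, were pre-incubated 10 min with compound, then stimulated 30 min with carbachol at EC80 (200 nM) in LiCl-containing buffer, pH 7.4. IP1 accumulation was read by HTRF (620/665 nm).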

[7] = biological target: Pyruvate kinase (Leishmania mexicana) (UniProt Q27686); assay: qHTS Validation Assay for Inhibitors of Leishmania Mexicana Pyruvate Kinase (AID 945)
Summary of the method: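 Eight-point qHTS titrations in triplicate, data normalized to DMSO neutral control. Reaction: 0.2 nM LmPYK E451W mutant, 0.5 mM PEP, 0.1 mM ADP, 7 mM MgCl2, pH 7.2, one hour at room temperature; luminescent ATP detection.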

[8] = biological target: Pyruvate kinase PKM (Homo sapiens) (UniProt P14618); assay: qHTS Assay for Activators of Human Muscle Pyruvate Kinase (AID 954; active = well fitted curve in the direction sought with a large enough effect, not every such curve was filed as active)
Summary of the method: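 Purified human PKM2 (0.1 nM) with 0.5 mM PEP (Km) and 0.1 mM ADP in 50 mM imidazole pH 7.2, KCl, MgCl2, 1 h at room temperature; ATP formed read by coupled luciferase luminescence. Normalized to no-enzyme/110 uM thiadiazolimine inhibition; 0.3 nM enzyme column for activation.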

[9] = biological target: Alpha-galactosidase A (Homo sapiens) (UniProt P06280); assay: Counterscreen for Glucocerebrosidase Inhibitors: qHTS Assay for Human alpha-Galactosidase at pH 4.5 (AID 992)
Summary of the method: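 Human enzyme (2 nM) with 80 uM 4-methylumbelliferyl alpha-D-galactopyranoside in 50 mM citric acid, 0.005% Tween-20, pH 4.5, 20 min at room temperature. Compounds 0.7 nM–77 uM; fluorescence Ex 365/Em 440 after pH 10 stop; AC50 from Hill fits.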

Measured: Potency

Sequence of Muscarinic acetylcholine receptor M1 (Rattus norvegicus) (P08482 whole entry, looked up): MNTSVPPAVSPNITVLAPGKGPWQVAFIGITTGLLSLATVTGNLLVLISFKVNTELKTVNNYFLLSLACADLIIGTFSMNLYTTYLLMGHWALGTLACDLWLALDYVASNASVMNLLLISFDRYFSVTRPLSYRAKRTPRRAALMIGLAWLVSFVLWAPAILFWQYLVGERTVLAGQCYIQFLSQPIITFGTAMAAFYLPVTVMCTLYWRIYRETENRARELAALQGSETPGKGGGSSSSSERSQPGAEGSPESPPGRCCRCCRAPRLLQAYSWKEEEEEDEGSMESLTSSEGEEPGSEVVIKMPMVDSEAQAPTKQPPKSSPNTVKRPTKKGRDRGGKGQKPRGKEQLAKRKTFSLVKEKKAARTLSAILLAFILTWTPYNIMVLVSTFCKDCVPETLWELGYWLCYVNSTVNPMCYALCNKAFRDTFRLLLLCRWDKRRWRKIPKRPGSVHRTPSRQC
Sequence of Guanine nucleotide-binding protein G(i) subunit alpha-1 (Homo sapiens) (P63096 whole entry, looked up): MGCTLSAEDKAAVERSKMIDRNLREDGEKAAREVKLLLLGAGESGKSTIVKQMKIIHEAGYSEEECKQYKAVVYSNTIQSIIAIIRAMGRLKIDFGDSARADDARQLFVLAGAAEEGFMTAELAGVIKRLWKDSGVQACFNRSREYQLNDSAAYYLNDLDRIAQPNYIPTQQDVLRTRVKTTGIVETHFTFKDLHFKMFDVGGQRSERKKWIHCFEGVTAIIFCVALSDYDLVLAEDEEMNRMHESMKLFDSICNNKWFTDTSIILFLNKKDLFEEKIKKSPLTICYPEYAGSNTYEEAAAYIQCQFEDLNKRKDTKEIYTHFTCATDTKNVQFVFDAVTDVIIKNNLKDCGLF
Sequence of Pyruvate kinase (Leishmania mexicana) (Q27686 2-499 E452W): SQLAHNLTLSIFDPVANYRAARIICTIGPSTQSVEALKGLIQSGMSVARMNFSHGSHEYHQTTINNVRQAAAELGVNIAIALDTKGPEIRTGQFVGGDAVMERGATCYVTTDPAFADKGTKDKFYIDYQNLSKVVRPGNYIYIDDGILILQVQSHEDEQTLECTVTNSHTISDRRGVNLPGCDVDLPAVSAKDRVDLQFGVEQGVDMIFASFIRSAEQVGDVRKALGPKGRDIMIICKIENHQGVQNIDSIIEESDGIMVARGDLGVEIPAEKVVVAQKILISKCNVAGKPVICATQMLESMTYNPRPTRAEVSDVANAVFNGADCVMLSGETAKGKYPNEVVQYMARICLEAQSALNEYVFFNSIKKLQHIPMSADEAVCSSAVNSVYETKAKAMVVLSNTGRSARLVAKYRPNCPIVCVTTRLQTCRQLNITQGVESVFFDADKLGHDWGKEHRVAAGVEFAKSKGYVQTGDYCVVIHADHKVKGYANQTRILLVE
Sequence of Pyruvate kinase PKM (Homo sapiens) (P14618 whole entry, looked up): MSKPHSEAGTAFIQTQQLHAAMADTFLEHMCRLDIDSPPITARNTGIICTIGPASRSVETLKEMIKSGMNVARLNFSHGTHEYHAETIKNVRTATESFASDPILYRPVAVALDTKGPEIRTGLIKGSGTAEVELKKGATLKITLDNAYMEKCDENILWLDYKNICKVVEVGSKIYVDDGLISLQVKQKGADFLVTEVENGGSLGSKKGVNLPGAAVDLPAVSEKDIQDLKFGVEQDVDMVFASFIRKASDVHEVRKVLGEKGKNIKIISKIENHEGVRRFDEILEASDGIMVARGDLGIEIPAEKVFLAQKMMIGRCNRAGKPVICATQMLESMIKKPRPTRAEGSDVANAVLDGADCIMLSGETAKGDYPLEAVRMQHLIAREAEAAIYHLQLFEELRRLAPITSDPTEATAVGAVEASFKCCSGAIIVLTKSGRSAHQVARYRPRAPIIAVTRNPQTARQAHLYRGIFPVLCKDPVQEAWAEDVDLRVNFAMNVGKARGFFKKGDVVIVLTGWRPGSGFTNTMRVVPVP
Sequence of Alpha-galactosidase A (Homo sapiens) (P06280 whole entry, looked up): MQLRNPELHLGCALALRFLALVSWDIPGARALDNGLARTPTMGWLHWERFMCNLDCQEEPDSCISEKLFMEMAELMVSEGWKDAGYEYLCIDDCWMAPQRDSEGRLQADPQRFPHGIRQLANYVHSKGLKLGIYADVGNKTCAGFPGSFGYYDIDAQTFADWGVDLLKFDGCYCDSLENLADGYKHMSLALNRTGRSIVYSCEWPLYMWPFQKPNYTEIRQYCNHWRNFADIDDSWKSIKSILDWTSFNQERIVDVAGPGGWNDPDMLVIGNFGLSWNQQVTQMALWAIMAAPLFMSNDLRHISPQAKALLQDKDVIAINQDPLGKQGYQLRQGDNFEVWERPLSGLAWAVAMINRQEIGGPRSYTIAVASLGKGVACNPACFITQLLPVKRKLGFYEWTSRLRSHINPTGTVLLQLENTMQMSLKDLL

COc1cccc2c1C(=O)c1c(O)c3c(c(O)c1C2=O)C[C@](O)(C(=O)CO)C[C@@H]3O[C@H]1C[C@H](N)[C@@H](O)[C@H](C)O1
inactive: 7G8

CN(C)c1ccc(-c2nc(Nc3ccncc3)c3ccccc3n2)cc1
inactive: [1] | [2]

C[C@H](Oc1ccc(Oc2cnc3ccc(Cl)cc3n2)cc1)C(=O)O
not listed: 7G8 | [1] | [2]
inactive: all other assays above
